In the library only some 2.4% were active in any assay of this set; here they are far more common.
D2 ag-1 = activates the human D2 dopamine receptor; HEK293 T-REx D2 cells, calcium flux agonist mode; AID 485358; activation, % at 2 µM; hit rate 0.53% among 340,000;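 active = activation over 3 SD above normal in the single-dose calcium agonist read, cut at about 30% in these data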
Target sequence (P14416 whole entry, looked up): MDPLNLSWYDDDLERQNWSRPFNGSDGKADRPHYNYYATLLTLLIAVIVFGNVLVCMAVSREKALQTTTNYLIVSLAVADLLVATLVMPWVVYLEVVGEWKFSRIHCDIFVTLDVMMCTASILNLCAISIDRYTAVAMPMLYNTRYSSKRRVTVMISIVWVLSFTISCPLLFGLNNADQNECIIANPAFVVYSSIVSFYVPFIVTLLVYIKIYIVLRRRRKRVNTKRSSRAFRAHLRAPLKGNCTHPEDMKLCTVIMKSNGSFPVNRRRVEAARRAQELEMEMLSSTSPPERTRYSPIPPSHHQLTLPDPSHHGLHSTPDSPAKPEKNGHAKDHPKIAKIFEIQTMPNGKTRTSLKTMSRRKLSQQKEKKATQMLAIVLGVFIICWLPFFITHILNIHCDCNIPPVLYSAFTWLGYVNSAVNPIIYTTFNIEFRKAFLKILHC
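HEK293 Trex D2 cells, tetracycline-induced, o/n 30 C 5% CO2; no-wash Ca dye, RT 30–90 min; 10-cycle baseline, 23 nl cpd added, kinetic Ca read 180 s; agonist hits = positive Ca response.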
D2 PAM-1 = potentiates the human D2 dopamine receptor allosterically; hit rate 0.23% among 360,000; P14416; potentiation, % (no concentration beside the values); DiscoveRx D2 beta-arrestin cells, luminescence, 90 min; 100% = 57 uM dopamine signal; in the data active = potentiation above about 50%; inconclusive = mostly about 30% to 49%
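D2 cells co-treated with compound plus 50 nM dopamine (EC20) for 90 min at 37 deg C to detect potentiation. Beta-arrestin recruitment was read as enzyme-fragment luminescence after 1 h at ambient temperature. Full response was set by 57 uM dopamine.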
D2 PAM-2 = positively modulates the human D2 dopamine receptor allosterically. P14416. HEK293 T-REx D2, calcium flux, EC20 dopamine potentiation. potentiation, % at 10 µM. hit rate 0.34% among 340,000. AID 485347;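 active = potentiation over 3 SD above the plate norm, cut at about 30% in these data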
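Tetracycline-induced HEK293 T-REx cells force-coupled to calcium signalling expressed D2; compounds were pin-added after a 10 s baseline, read kinetically 180 s, then an EC20 dopamine challenge followed with a further 180 s calcium read.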
D2 ag-2 = agonists of human D2 dopamine receptor (beta-arrestin) | P14416 | DiscoveRx PathHunter D2 beta-arrestin, luminescence, 90 min; 100% = 57 uM dopamine signal | activation, % (concentration not given with the values) | hit rate 0.084% among 360,000 | AID 624465; in the data active = activation above about 40%; inconclusive = between about 15% and that limit
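DiscoveRx PathHunter D2 beta-arrestin cells (2,100/well) attached overnight, then compound-stimulated 90 min at 37 C in HBSS/10 mM HEPES/0.1% Tween-20 buffer; beta-galactosidase complementation read by luminescence after 1 h at ambient temperature. Dopamine 57 uM final (EC100) as control.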
D2 antag = D2 dopamine receptor (human) antagonism; P14416; HEK293 TREx D2 cells, calcium flux, dopamine EC80; inhibition, % at 10 µM; hit rate 2% among 340,000; AID 485344; in the data active = inhibition above about 30%; inactive = below that, where a call was filed
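Measurement of antagonist activity uses fluorescent calcium dye in inducible HEK293 T-REx D2 cells: 10 s baseline, compound addition with 180 s read, EC80 dopamine addition with a further 180 s read.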
Numbers stand for hits; – = inactive; ? = inconclusive; · = not tested or not shown; ! = not confirmed by another sample.

SMILES	D2 ag-1	D2 PAM-1	D2 PAM-2	D2 ag-2	D2 antag
O=c1c([N+](=O)[O-])c(NCCN2CCCCCC2)c2ccccc2n1-c1ccccc1	–	–	–	–	48.8
O=C(CCN1CCN(c2ccccc2)CC1)NNC(=O)c1ccccc1	·	–	·	–	·
Cc1cc(=O)oc2cc(OC(=O)c3cncc(Br)c3)ccc12	–	–	–	–	31
COc1cc(OC)cc(C(=O)NC(=S)Nc2ccc(NC(=O)c3ccco3)cc2)c1	–	–	37	–	–
COC(=O)c1cccc(Nc2c(-c3ccc(SC)cc3)nc3nc[nH]n23)c1	–	·	·	·	·
Cc1sc2ncnc(OCC(=O)N3CC(=O)Nc4ccccc43)c2c1C	–	–	31.5	–	–
Cc1nc2cc(NC(=O)CS(=O)(=O)c3ccc(F)cc3)ccc2s1	–	–	–	–	–
O=C(OCC12CC3CC(CC(C3)C1)C2)c1ccc(NCc2cc(O)ccc2O)cc1	·	55	·	?	·
COc1ccc(N(C(=O)CNC(=O)c2ccco2)C(C(=O)NC2CCCCC2)c2cccnc2)cc1 (configuration not stated)	–	–	–	–	38.1
CC(=O)/C(C[N+]1(C)CCCCC1)=N\O	–	–	·	–	44.1
COc1ccc(C(=O)Nc2ccccc2-c2nc3ccccc3s2)c(OC)c1	–	·	–	·	·
FC(F)Oc1ccc(/C=N/c2c(-c3ccc(OC(F)F)cc3)nc3n2CCS3)cc1	–	–	35	–	–
COc1ccc(/C=C/C(=O)OCC(=O)c2cc(C)ccc2C)cc1	·	–	·	–	·
O=C(/C=C/c1ccc2c(c1)OCO2)NCCSCc1ccc(Cl)cc1	–	–	–	–	–
COc1ccc(NC2=Nc3ccccc3CC2)cc1	–	–	–	–	46
Cc1cccc(/C(N)=N/OC(=O)c2ccc(Br)o2)c1	–	65.3	–	?	–
COc1ccc(/C=C2\SC(c3ccc(C)cc3)=NC2=O)cc1OC	–	–	–	–	–
CC(C)(C)OC(=O)C[C@@H]1C/C=C\C[C@H](CC(=O)N(CCO)Cc2ccccc2)C(=O)N[C@H](C(C)(C)C)COC1=O	·	–	·	–	·
CC1CCN(c2oc(-c3ccc(COc4ccc(Cl)cc4)o3)nc2C#N)CC1	–	·	–	·	·
Cc1cccc(C(=O)Nc2ccc(N3CCC(CCN4CCOCC4)CC3)c(C(=O)O)c2)c1	–	·	–	·	·
CN(c1ccc(OCC(=O)Nc2ccccc2C(=O)O)cc1)S(=O)(=O)c1ccc(Cl)cc1	·	62.2	·	–	·
CCCOc1ccccc1C(=O)Nc1nc2c(s1)CCCC2	·	·	–	·	·
CC1CC(=O)Nc2ccccc2N1C(=O)COc1cc(Cl)ccc1Cl (configuration not stated)	–	–	–	–	30.4
Cc1ccc(S(=O)(=O)N2[C@@H](c3ccc(Cl)cc3)C(C(=O)O)=CC[C@H]2c2ccc(C(C)C)cc2)cc1	–	–	–	–	39
O=c1cc(-c2ccccc2)oc2cc(OCc3ccccc3)cc(O)c12	–	–	–	–	51
SMILES	D2 ag-1	D2 PAM-1	D2 PAM-2	D2 ag-2	D2 antag
Cc1cccc(OCC(=O)NCCCNC(=O)c2ccncc2)c1	–	–	–	–	–
Cc1c(O)ccc(C(=O)CN2CCN(c3ccccc3F)CC2)c1O	–	–	–	–	–
O=C(CN1CCCCC1)N1CCN(c2ccccc2)CC1	–	–	–	–	–
Cc1ccc(-c2nnn(CC(=O)NCCc3ccc4c(c3)OCO4)n2)cc1	–	–	–	–	30.9
CC1(C)Oc2ccc(C(=O)Nc3ccccc3F)cc2N(CC(=O)N2CCOCC2)C1=O	–	–	–	–	–
COc1ccc(Cl)cc1NC(=O)CN(C)C(=O)Cc1ccc2c(c1)CCC2	–	–	–	–	–
CC(C)Sc1nc2sc3c(c2c(=O)n1Cc1ccccc1)CCCC3	–	·	–	·	·
C=CCSc1nnc2c(n1)OC(c1cccnc1)Nc1ccccc1-2 (configuration not stated)	–	53.4	–	–	–
COc1cccc(C(=O)NCCCNC(=O)c2cccnc2)c1	–	–	–	–	39
C[C@@H]1CN([C@@H](C)CO)C(=O)CCCn2nncc2CO[C@@H]1CN(C)C(=O)OCc1ccccc1	·	–	·	–	·
Cn1c2ccccc2c2ncn(CCCN3CCOCC3)c(=O)c21	–	–	38.3	–	–
O=C(COC(=O)c1ccc(F)c(S(=O)(=O)N2CCOCC2)c1)c1ccc(Cl)cc1	–	–	–	–	–
CCOc1cccc(/C(O)=C2/C(=O)C(=O)N(CCOC)C2c2ccco2)c1 (configuration not stated)	–	–	34.3	–	–
CCOC(=O)N1CCN(C(=O)c2c(O)c3cccc4c3n(c2=O)CC4)CC1	–	–	37	–	–
CCOc1ccc(C(=O)NCc2ccncc2)cc1OCC	–	–	–	–	34.4
CCCCn1c(=N)c(S(=O)(=O)c2ccc(Cl)cc2)cc2c(=O)n3cccc(C)c3nc21	–	·	–	·	·
CC(=O)c1ccc(NC(=O)c2cn(-c3ccccc3)nc2-c2ccncc2)cc1	–	–	35	–	–
O=C1C2C3CCC(O3)C2C(=O)N1c1cc(OCC(F)F)cc([N+](=O)[O-])c1 (configuration not stated)	–	–	–	–	35
COc1ccc(OC)c(CCNC(=O)CN2C(=O)CC(C)(C)S(=O)(=O)c3ccccc32)c1	–	–	34.2	–	–
CC1=C(C(N)=O)C(c2cccc(C)c2)n2nc(-c3ccc(Cl)cc3)nc2N1 (configuration not stated)	–	·	–	·	·
CCCNC(=O)c1ccc(OC)cc1OC	–	–	–	–	–
O=C1C=C(c2ccccc2)OC2(CCCC2)O1	–	–	38.0	–	–
CCC(=O)c1ccc(OCC(=O)NCCCN2CCOCC2)cc1	·	–	·	–	·
COc1c(Cl)cccc1-c1cn2ccc(C)cc2n1	–	–	–	–	35
CNC(=S)NC1CC2CCCC(C1)N2Cc1ccco1 (configuration not stated)	–	–	–	–	–
SMILES	D2 ag-1	D2 PAM-1	D2 PAM-2	D2 ag-2	D2 antag
COc1ccc(-c2cc(C(=O)NCc3ccc(Cl)cc3)no2)cc1OC	–	–	–	–	–
O=C1c2ccccc2NC(c2cccs2)N1NS(=O)(=O)c1ccccc1 (configuration not stated)	–	–	–	–	–
COCCCn1c(SCC(=O)NC2CCCC2)nnc1-c1cccs1	–	–	–	–	–
O=C(c1ccco1)N(Cc1ccccc1)Cc1ccccn1	–	–	–	–	56.6
c1ccc(-c2ncc(CN3CCN(c4ccccn4)CC3)[nH]2)cc1	–	–	–	–	89
Cc1ccc(OCC(=O)c2c(N)n(C)c(=O)n(C)c2=O)c([N+](=O)[O-])n1	–	–	–	–	32.9
Cc1ccccc1NC(=O)CSc1nc2c(oc3ccccc32)c(=O)n1-c1ccccc1F	–	·	–	·	·
CCOC(=O)c1sc(NC(=O)Nc2ccc(Cl)cc2)cc1C	·	–	–	–	38
O=C(O)C1CCN(C(=O)c2ccc3c(c2)OCO3)CC1	–	–	–	–	–
CN(C)CCOC(c1ccccc1)c1ccccc1 (tested in a mixture with another compound)	–	–	–	–	–
CC1(C(=O)NS(=O)(=O)c2cccc(Cl)c2)CCN1C(=O)CC1CC1 (configuration not stated)	·	–	·	–	·
COc1ccc(-c2cc(C(F)(F)F)nc(N3CCCCCC3)n2)cc1	–	–	–	–	–

Screens from PubChem BioAssay.
